A selection: hits, their analogues and other compounds. The true share with any hit is near 8.5%.
NPSR antagonist: neuropeptide S receptor (human) antagonism, cAMP; CHO-NPSR cells, cAMP TR-FRET, antagonist mode; Potency, µM (titrated, usually from 38.3 µM), usual class: inhibitors; 220,000 tested, 1% active; AID 1461; active = well fitted curve in the direction sought with a large enough effect; inconclusive = small, poorly fitted or top-dose-only effect, or another doubt; inactive = no such curve, though single readings can be large; an effect the other way counts as inactive or inconclusive; note: nearly all actives have a fitted effect of over 50% in size
KDM4E inh: inhibitors of human JMJD2E histone demethylase. 230,000 tested, 1.6% active. B2RXH2. Potency, µM (highest dose often 57.1 µM), most hits filed as inhibitors. JMJD2E catalytic domain, FDH-coupled NADH fluorescence (FDH is formaldehyde dehydrogenase); note: nearly all actives have a fitted effect of over 50% in size
Sfp PPTase inh: Sfp phosphopantetheinyl transferase inhibition; Q9F4F7; Biochemical Sfp PPTase activity, qHTS; Potency, µM, most hits filed as inhibitors; 310,000 tested, 3.5% active; active = well fitted curve in the direction sought with a large enough effect; inconclusive = small, poorly fitted or top-dose-only effect, or another doubt; inactive = no such curve, though single readings can be large; an effect the other way counts as inactive or inconclusive;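 note: the enzyme is Sfp with the accession as filed and its product quenches rhodamine fluorescence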
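Fluorescence-quenching assay with 15 nM Sfp, 5 uM rhodamine-CoA and 12.5 uM BHQ-2-labelled ybbR peptide in pH 7.6 Hepes/MgCl2 buffer. Enzyme was pre-incubated with compound for 15 min at room temperature. Rate was taken from the 30-min fluorescence change (525/598 nm).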
RGS12 GoLoco inh: RGS12 GoLoco-Gai1 interaction inhibition. Gai1:RGS12 GoLoco peptide FP, rhodamine, 10 min. Potency, µM (series often up to 61.6 µM), most hits filed as inhibitors. 230,000 tested, 0.44% active. AID 880; active = well fitted inhibition curve with a large enough effect, not every such curve was filed as active; inactive = no such curve, though single readings can be large or run the other way; note: nearly all actives have a fitted effect of over 30% in size
Coupling enz: inhibits coupling enzyme system, counter-screen for aldolase hits. coupling enzyme system counterscreen, AmpLite Red fluorescence. AID 2472. 290,000 tested, 0.67% active. activity change, negative = inhibition, % at 58.2 µM, hits read low; in the data active = activity change below about -30%
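Activity here indicates interference with the coupling reaction, not aldolase inhibition. Compounds at 57.5 uM final met coupling enzymes for 10 min at RT; substrate and AmpLite Red detection followed, with a 525/598 nm fluorescence read after 20 min.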
ALDH1A1 inh: blocks purified human ALDH1A1 activity. Purified ALDH1A1, NADH fluorescence, propionaldehyde substrate. AID 1030. Potency, µM (series often up to 75.3 µM), usual class: inhibitors. 220,000 tested, 7.3% active
Target sequence (P00352 whole entry, looked up): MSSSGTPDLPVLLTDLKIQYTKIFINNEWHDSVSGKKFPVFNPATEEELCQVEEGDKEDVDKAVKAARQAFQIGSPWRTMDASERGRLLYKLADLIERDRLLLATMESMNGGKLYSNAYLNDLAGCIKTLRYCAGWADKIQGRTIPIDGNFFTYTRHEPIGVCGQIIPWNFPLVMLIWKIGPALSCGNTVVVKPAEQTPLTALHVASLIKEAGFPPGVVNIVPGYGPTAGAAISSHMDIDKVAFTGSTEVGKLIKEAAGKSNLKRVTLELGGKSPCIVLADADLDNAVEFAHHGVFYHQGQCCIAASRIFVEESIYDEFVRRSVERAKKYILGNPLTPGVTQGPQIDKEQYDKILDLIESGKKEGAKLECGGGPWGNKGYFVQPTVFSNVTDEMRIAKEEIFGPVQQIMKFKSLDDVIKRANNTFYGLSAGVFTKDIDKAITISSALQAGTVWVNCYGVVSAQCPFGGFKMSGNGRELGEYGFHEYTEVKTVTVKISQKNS
Hits are given with their value; – = inactive; ? = inconclusive; · = not tested or not shown; ! = not active in a repeat; [ ] = remark or other dose. Unless noted, calls come from the whole dose curve; as a rule, active = well fitted inhibition curve with a large enough effect (not every such curve was filed as active); inconclusive = small, poorly fitted or top-dose-only effect, or another doubt; inactive = no such curve, though single readings can be large or run the other way.

SMILES	NPSR antagonist	KDM4E inh	Sfp PPTase inh	RGS12 GoLoco inh	Coupling enz	ALDH1A1 inh
CCOC(=O)c1sc(N)c(C(=O)Nc2ccccc2OC)c1C	–	–	14.1µM	–	–	4.47µM
Cc1nn(-c2ccccc2)c(C)c1/C=N/n1c(-c2ccncc2)n[nH]c1=S	–	–	–	–	–	22.4µM
CC(C)NCc1c(O)c(Br)cc2oc3c(c12)CCCC3	–	–	–	5.62µM	–	–
Cc1coc(C)c1C(=O)CC1(O)C(=O)N(Cc2ccccc2)c2ccccc21 (stereo not given)	?	–	?	–	–	4.5µM
CC1CCCCN1S(=O)(=O)c1ccc(S(=O)(=O)N(Cc2ccccc2)Cc2ccco2)cc1 (stereo not given)	?	–	–	–	–	7.08µM
CCCCCC[C@@H]([C@@H](C)O)n1cnc2c(N)ncnc21	–	12.6µM!	–	–	–	–
CN(C)C1CCN(C(=O)c2cccc(OC3CCN(S(=O)(=O)N(C)C)CC3)c2)C1 (stereo not given)	·	·	–	·	·	·
CC(=O)C1=C(C)Nc2cc(C(F)(F)F)ccc2S1	–	–	56.2µM	–	–	?
CCn1c(C)cc(=S)c2ccccc21	?	?	?	–	-41.8	3.98µM
O=C(Nc1nccs1)c1ccc(NC(=O)C2CC=CCC2C(=O)O)cc1 (stereo not given)	–	–	–	–	–	4µM
Cc1cccc(NC(=O)NNC(=O)c2sccc2-n2cccc2)c1	–	–	–	–	–	?
O=C(CCc1nnc2ccc(N3CCC4(CC3)OCCO4)nn12)NCc1ccccc1Cl	·	·	–	·	–	·
CCCC1CC(C)(/C(C)=N\NC(N)=S)OC1=O (stereo not given)	–	–	–	–	–	–
O=C1NC(=O)/C(=C\c2ccc(Sc3ccc(Cl)cc3)o2)N1	–	–	–	–	–	–
COc1ccc(CCNC(=O)CSc2nnc(-c3cccc(C)c3)o2)cc1OC	–	–	–	–	–	17.8µM
Cc1ccc2cc(CCNC(=O)c3ccc(C)c([N+](=O)[O-])c3)c(=O)[nH]c2c1	–	–	–	–	–	–
Cc1snc(SCC(=O)c2ccc([N+](=O)[O-])cc2)c1C#N	–	4.5µM	20µM	14µM	–	2.8µM
N#Cc1c(SCC(=O)N2CCCCC2)nsc1SCC(=O)N1CCCCC1	–	–	–	–	–	18µM
COc1ccc(CN2C(=O)C(O)(CC(=O)c3c(C)n[nH]c3C)c3ccccc32)cc1OC (stereo not given)	–	–	–	–	–	3.5µM
CNC(=S)N/N=C/c1ccc(-c2ccc(C(=O)O)cc2)o1	–	?	44.7µM	–	–	·
CCCc1nnc2n1N=C(c1ccc([N+](=O)[O-])cc1)CS2	–	–	–	–	–	·
COc1ccc(NC(=O)Nc2nnc(-c3ccco3)s2)cc1	–	–	–	–	–	·
O=S(=O)(c1cnc(Cl)c(Cl)c1)N1CCc2ccccc21	–[7.67 µM]	–	–	–	–	·
Cn1c(SCC(=O)c2ccc3c(c2)NC(=O)CO3)nc2ccccc21	–	–	–	–	–	–
COCC(=O)Nc1cc(Cl)ccc1C	–	–	–	–	–	?
SMILES	NPSR antagonist	KDM4E inh	Sfp PPTase inh	RGS12 GoLoco inh	Coupling enz	ALDH1A1 inh
CC12CCC(CC1=O)C2(C)C (stereo not given)	·	·	·	–	·	7.1µM
O=C(COC(=O)c1cc(-c2ccncc2)nc2ccccc12)Nc1ccc2c(c1)OCO2	–	–	–	–	–	?
O=C(CSc1ncnc2scc(-c3ccc(Cl)cc3)c12)NCc1ccc2c(c1)OCO2	–	–	–	–	-33	–
Cc1nc(NC(=S)NC(=O)c2cccs2)sc1C(=O)N(C)C	–	–	50µM	–	–	4.5µM
CCCS(=O)(=O)c1c(S(=O)(=O)CCC)c2c(N)cccn2c1C(=O)c1ccccc1	–	–	–	–	–	?
COc1ccc2c(c1)-c1nc(/N=C/c3c(O)ccc4ccccc34)sc1CC2	–	?	–	–	-38.3	17.8µM
O=C(NCCO)c1ccc2nc(-c3ccco3)c(-c3ccco3)nc2c1	–	?	10µM	–	-47	?
CSC1=N/C(=C\c2ccccc2Cl)C(=O)N1N(C)C	–	–	–	–	–	18µM
Cc1ccc(N2C(N)=C(C#N)C(c3cccs3)C3=C2CC(C)(C)CC3=O)cc1 (stereo not given)	–	?	–	–	–	?
C/C=C/C=C\C(=O)Nc1cccc(C2=NOC3(C2)C[C@H](C(N)=O)N(C(=O)CC#N)C3)c1 (stereo not given in full)	–	?	13µM	–	–	·
O=C(O)c1sc2cc(C(F)(F)F)cnc2c1-c1cccs1	–	?	–	–	–	?
Oc1c(CN2CCN(c3ccccc3)CC2)cc(Br)c2cccnc12	7.9µM	?	–	–[14.2 µM]	–	–[13.5 µM]
CCOC(=O)CN1C(=O)CC(c2ccccc2)C1=O (stereo not given)	·	·	–	·	–	·
O=C(Nc1cc(S(=O)(=O)N2CCCCC2)ccc1N1CCCCC1)C1CC1	–	–	–	–	–	·
Cc1ccc(/C=N/n2cc(-c3ccccc3)[nH]c2=S)s1	–	?	32µM	–	–	?
Nc1c(N2CCCC2)cc(Cl)c2nonc12	–	?	–	·	-34	?
COC(=O)c1c(NC(=S)Nc2ccc(C(=O)N3CCOCC3)cc2)sc2c1CCC2	–	–	?	–	–	3.5µM
N#CCCn1cc(/C=N/NC(=O)c2ccncc2)c(-c2ccc(F)cc2)n1	–	–	–	–	–	–
O=[N+]([O-])c1ccc(-c2nc(Nc3ccc(O)cc3)c3ccccc3n2)cc1	·	·	–	·	–	·
O=C(c1ccc(Br)o1)N1CCN(CCc2ccncc2)CC1	·	·	–	·	–	·
CN1/C(=C\C(=O)c2cccnc2)Sc2ccccc21	–	–	22µM	–	–	–
Cc1nc(NC(=O)c2ccc([N+](=O)[O-])cc2Cl)sc1C(=O)N(C)C	–	?	40µM	–	–	13µM
CC(C)N(C(=O)COC(=O)[C@@H]1CC(O)CN1S(=O)(=O)c1ccc(C(C)(C)C)cc1)C(C)C (stereo not given in full)	–	–	–	–	–	8.9µM
Cc1ccc(-n2c(-c3cc(-c4ccco4)[nH]n3)n[nH]c2=S)c(Br)c1	–	–	50.1µM	–	–	·
Cc1ccc2c(c1)N(C(=O)CCC(=O)N1CCC(C(N)=O)CC1)CCO2	·	·	–	·	–	·
CN1CCN(c2nc3ccccn3c(=O)c2/C=C(\C#N)S(=O)(=O)c2ccccc2)CC1	–	–	–	–	–	·
CCc1ccc(NS(=O)(=O)c2ccc3[nH]cc(C(=O)N(C)Cc4ccco4)c(=O)c3c2)cc1	–	–	–	–	–	–
COc1ccc2[nH]c3c(C)c4ccncc4c(C)c3c2c1	?	8.91µM	15.8µM	–	–	–

Screening data from PubChem.
